Screening data (PubChem BioAssay)
Most compounds without a hit are left out; they make up all but 7.4% or so of the library.
FLuc modulator = qHTS profiling assay for firefly luciferase inhibitor/activator using purifed enzyme and Km concentrations of substrates (counterscreen for miR-21 project) | Potency, µM (doses to about 57.5 µM), for the others: at the top dose activity change, negative = inhibition, most hits filed as inhibitors | Luciferin 4-monooxygenase (Photinus pyralis), P08659 | purified FLuc, Km substrates, luminescence inhibition | 6.9% of 360,000 active;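 also: plate controls were vehicle for no effect and reference inhibitor for full effect; nearly all actives have a fitted effect of over 55% in size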
Target sequence (P08659 whole entry, looked up): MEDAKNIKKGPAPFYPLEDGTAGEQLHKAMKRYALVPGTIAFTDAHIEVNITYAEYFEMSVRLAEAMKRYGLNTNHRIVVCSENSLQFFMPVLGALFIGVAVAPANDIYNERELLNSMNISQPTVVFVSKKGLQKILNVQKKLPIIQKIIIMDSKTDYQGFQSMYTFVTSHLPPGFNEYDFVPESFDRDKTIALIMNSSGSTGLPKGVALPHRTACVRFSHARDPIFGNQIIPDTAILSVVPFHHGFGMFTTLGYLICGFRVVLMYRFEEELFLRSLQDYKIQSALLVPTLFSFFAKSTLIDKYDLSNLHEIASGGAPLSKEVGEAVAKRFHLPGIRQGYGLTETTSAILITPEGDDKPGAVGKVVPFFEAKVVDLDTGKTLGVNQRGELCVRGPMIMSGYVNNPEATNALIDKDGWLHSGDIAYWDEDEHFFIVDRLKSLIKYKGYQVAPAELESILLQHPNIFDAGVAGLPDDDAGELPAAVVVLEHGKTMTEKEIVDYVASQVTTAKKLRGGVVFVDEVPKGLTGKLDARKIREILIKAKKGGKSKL
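Purified P. pyralis luciferase (10nM final) with 10uM D-luciferin and 10uM ATP (Km levels) in 50mM Tris acetate pH 7.5, 10mM Mg acetate, 0.01% Tween-20, 0.05% BSA; qHTS 6-point titration, ~60 µM downward; luminescence read.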
ELG1 genotoxic = qHTS screen for small molecules that induce genotoxicity in human embryonic kidney (HEK293T) cells expressing luciferase-tagged ELG1. HEK293T ELG1-luciferase reporter, luminescence, 16 h. Potency, µM (top dose mostly 46 µM), without a hit: at the top dose activity change, positive = activation, hits mostly activators. 1.3% of 330,000 active. AID 504466, 2011; also: % of control where 0% means no effect; nearly all actives have a fitted effect of over 60% in size
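Quantitative HTS format in 1536-well plates. HEK293T ELG1-luciferase reporter cells receive test compound and are incubated 16 hr at 37 °C, 5% CO2; ONE-Glo added, 30 min room temperature, then luminescence read.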
SMN2 splice enh = qHTS Assay for Enhancers of SMN2 Splice Variant Expression. HEK293 SMN2-luciferase splicing reporter, luminescence, 30-36 h. Potency, µM (titrated, usually from 46.1 µM), without a hit: at the highest dose activity change, positive = activation, most hits filed as activators. 2.8% of 210,000 active; also: % of control where 0% means no effect; nearly all actives have a fitted effect of over 55% in size
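qHTS luciferase splicing reporter: luminescence rises when SMN2 exon 7 is included in transfected HEK293 cells. Compound exposure lasted 30-36 h at 37C, with 4.5 mM final sodium butyrate as control, followed by a ONE-Glo read.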
KinaseGlo FLuc = Counterscreen for Luciferase (Kinase-Glo TM) Inhibition. Potency, µM (series often up to 38.3 µM), for inactives: at the highest dose activity change, negative = inhibition, usual class: inhibitors. Kinase-Glo luciferase, ATP luminescence, 8 min. 0.28% of 200,000 active. Luciferin 4-monooxygenase (Photuris pensylvanica), Q27757. AID 1379, 2008; also: % is scaled to controls: 0 for no effect and ±100 for the full control effect; nearly all actives have a fitted effect of over 60% in size
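Compound is pinned into ATP-containing buffer (10 uM ATP, imidazole pH 7.2, 7 mM MgCl2). Kinase-Glo luciferase reagent is then added. Light output is recorded following an 8-min room-temperature incubation.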
NPC1 promoter act = qHTS Assay for NPC1 Promoter Activators. Huh7 NPC1 promoter luciferase reporter, 24 h. Potency, µM (top dose mostly 9.22 µM), for the others: at the highest dose activation, actives largely listed as activators. 2.4% of 320,000 active. AID 485313, 2010; also: % of control where 0% means no effect; nearly all actives have a fitted effect of over 60% in size
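Cells: Huh7 expressing luciferase under the NPC1 promoter, 1500/well. Seeded 2 h, compound added, incubated 24 h at 37 °C. Luciferase reagent, 10 min ambient, then luminescence.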
Rab9 promoter act = qHTS Assay for Rab9 Promoter Activators; Huh7 Rab9 promoter-luciferase reporter, luminescence, 24 h; Potency, µM (top dose mostly 9.22 µM), without a hit: at the highest dose activation, negative = inhibition, most hits filed as activators; 2.8% of 320,000 active; also: % of control where 0% means no effect; nearly all actives have a fitted effect of over 60% in size
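Promoter activation is measured as luciferase luminescence in Huh7 cells stably transfected with a Rab9 promoter–luciferase construct, following 24 h compound exposure at 37 °C and 10 min reagent incubation at ambient temperature.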
* marks the source's active call; other numbers are inactive results; u = inconclusive; x = no result shown; [ ] = another dose, or the depositor's remark. Calls follow the shape of the dose curve; as a rule, active = well fitted curve in the direction sought with a large enough effect; inconclusive = small, poorly fitted or top-dose-only effect, or another doubt; inactive = no such curve, though single readings can be large; an effect the other way counts as inactive or inconclusive. Potency is read from the fitted curve at half-maximal effect.

SMILES | FLuc modulator | ELG1 genotoxic | SMN2 splice enh | KinaseGlo FLuc | NPC1 promoter act | Rab9 promoter act
CCc1ccccc1Nc1nn2c(=O)c3ccc(C(=O)NCc4cccs4)cc3nc2s1 | -8% | x | x | x | -13% | 1%
Cc1nc2ccc3nc(NC(=O)C4COc5ccccc5O4)sc3c2s1 (stereo not given) | -1% | 1% | 5% | 2% | -1% | -4%
CCCOc1ccc(C(=O)Nc2cccc(-c3nc4ccccc4[nH]3)c2)cc1 | 4.8µM* | x | u | x | x | x
COc1ccc(-c2cc(C(=O)NNC(=O)c3csc(N4CCOCC4)n3)c3ccccc3n2)cc1OC | 9.5µM* | -26% | x | x | 0% | 5%
COc1ccc(-c2csc3nc(-c4cccnc4)nc(N4CCC(C(N)=O)CC4)c23)cc1OC | 2% | -2% | 14µM* | 8% | -1% | -3%
O=C(Nc1ccc(NC(=O)c2cc3ccccc3o2)cc1)c1ccccc1 | -1% | x | -15% | x | x | x
CC1CCCN(C(=O)COc2ccc(-c3ccccc3)cc2)C1 (stereo not given) | u | 7% | 14% | 2% | 1% | 16%
COc1cccc(CS(=O)(=O)c2nnnn2CC(C)C)c1 | x | x | 4% | -2% | x | x
Cc1ccc(-n2ncc3c(NCCCc4ccccc4)ncnc32)cc1C | -10% | x | x | x | x | x
O=C(NN=C(Cc1ccccc1)Cc1ccccc1)c1ccc(F)cc1 | 19µM* | 1% | 25% | -2% | 11% | 1%
COc1ccc(-c2noc(-c3ccco3)n2)cc1OC | 7.6µM* | x | 13µM* | 4% | x | x
O=C1N=C(N2CCOCC2)S/C1=C1\C(=O)N(Cc2ccccc2)c2ccccc21 | 0.67µM* | u | 27% | -21% | 2.8µM* | 1.6µM*
Cc1ccsc1/C=N/Nc1ncc(Cl)cc1Cl | 2.7µM* | u | u | -10% | 2.8µM* | u
O=Nc1ccc(NOC(=O)c2ccccc2Br)cc1 | 0.24µM* | 1% | 11% | u | 7% | 0%
CN(C)c1ccc(-n2cc3c(=O)n(C)c(=O)n(C)c3c2)cc1 | 17µM* | u | -8% | -4% | u | u
COc1ccc(C(=O)OCC(=O)c2cc(OC)ccc2OC)c(OC)c1 | u | 1% | -7% | 1% | 2% | 0%
Nc1cc(C(=O)OCC(=O)N2CCOCC2)ccc1Cl | u | u | x | x | 21% | u
CSc1nc(-c2ccc(Cl)cc2)c(C#N)c(=O)[nH]1 | u | 0% | 3% | -8% | 0% | 1%
Cc1ccc2cccc(OC(=O)/C=C\c3ccccc3)c2n1 | 6% | -1% | x | -1% | -2% | -3%
O=C(NCc1ccccc1)c1ccc(OC2CSC2)cc1 | -1% | 12% | -19% | 2% | 12% | 7%
CSc1ncc(-c2ccc(Cl)cc2)[nH]1 | 9.5µM* | u | x | x | 3.2µM* | 3.2µM*
O=C(NCCCn1ccnc1)c1cn(-c2ccccc2)nc1-c1ccccc1 | 12µM* | x | 6% | -9% | x | x
C=CCNC(=O)c1cc2c(=O)n3ccccc3nc2s1 | 17µM* | u | x | x | 2.5µM* | 1.8µM*
CC(=O)Oc1cccc(C(=O)Nc2ccc(NC(=O)c3cccs3)cc2)c1 | -1% | u | x | x | 4.5µM* | u
COc1cccc(NC(=O)c2cc3ccccc3o/c2=N\O)c1 | 0.54µM* | 0.41µM* | x | x | 0.79µM* | 0.71µM*
SMILES | FLuc modulator | ELG1 genotoxic | SMN2 splice enh | KinaseGlo FLuc | NPC1 promoter act | Rab9 promoter act
C[N+]1(Cc2ccccc2)CCC(C(=O)OCC2CCCC2)CC1 (stereo not given) | x | x | -10% | x | x | x
COC(=O)c1c(N)n(-c2cc(Cl)cc(Cl)c2)c2nc3ccccc3nc12 | -7% | x | -4% | x | x | x
O=C(NCCc1ccc(F)cc1)c1ccc([N+](=O)[O-])cc1 | 15µM* | u | 11µM* | 4% | 2.5µM* | 3.2µM*
CC(C)(C)C(=O)Nc1ccc(Cl)c(-c2nc3ccccc3[nH]2)c1 | -10% | x | x | x | x | x
O=C1c2cccc3cccc(c23)C(=O)N1/N=C/c1ccc(O)cc1O | 2% | 3% | 9% | 2% | -2% | 3%
CC(C)CC(=O)Nc1ccc(-c2nnn(CC(=O)NCc3ccco3)n2)cc1 | 11µM* | u | u | 2% | u | u
CCOC(=O)c1c(NC(=O)c2cc(-c3cccc(Cl)c3)on2)sc(C(C)=O)c1C | -6% | x | -2% | x | x | x
O=C(NNC1CC(=O)N(c2ccccc2)C1=O)c1ccc(COc2ccccc2Cl)o1 (stereo not given) | 17µM* | 2% | 5% | -2% | 0% | 2%
Cc1ccc(NCCC(=O)c2cccs2)cc1C | 3.4µM* | u | u | -2% | 9% | u
Cc1ccc(S(=O)(=O)N2CCc3nc(COc4ccccc4)c4c(c3C2)CO[C@@H](C)C4)cc1 | x | x | 4%[9.22 µM] | -3%[7.66 µM] | x | x
COc1ccc(-n2c(C)cc(C(=O)Cn3nc(C(=O)O)c4ccccc4c3=O)c2C)cc1 | 24µM* | -2% | -28% | -4% | -1% | 1%
C/C(=N\O)c1ccc(N2C(=O)C3CC=C(Cl)CC3C2=O)cc1 (stereo not given) | 11µM* | u | u | 2% | u | u
Cc1ccc(NC(=O)c2ccc(OCC3CCCO3)cc2)nc1 (stereo not given) | 4.8µM* | u | x | x | 1.8µM* | 1µM*
COc1cc(-c2csc(C)n2)ccc1O | -3%[2.3 µM] | 0% | 24% | 2% | 2% | 0%
COc1ccc(C)cc1NC(=O)c1nnn(-c2c(C)cccc2C)c1C | 0% | x | x | x | x | x
Cc1ccc(Nc2c(-c3ccc(N4CCOCC4)cc3)nc3cnccn23)cc1 | 5.4µM* | u | x | x | 17% | 16%
Cc1cc(C)c(C#N)c(SCC(=O)Nc2ccccc2C(N)=O)n1 | 12µM* | u | 13µM* | 1% | 2µM* | 1.3µM*
COc1ccc(OC)c(NC(=O)c2c(C)oc3ncnc(N4CCOCC4)c23)c1 | -2% | x | x | x | x | x
Cc1nnc(NC(=O)c2ccncc2)s1 | -12% | -1% | -13% | -1% | -1% | 8%
COc1ccc(-c2noc(-c3ccc4c(c3)OCO4)n2)cc1 | 0.95µM* | u | 8.9µM* | -6% | 0.79µM* | 1.1µM*
Cc1ccc(-c2nc3ccccc3nc2Cl)cc1 | u | 4% | 15% | 4% | -2% | -2%
CC1=C(/C=C/C(C)=C/C=C/C(C)=C/C=O)C(C)(C)CCC1 | x | x | 3% | x | x | x
CCc1ccc(C(=O)c2cn(CC(=O)NCCc3ccc(OC)c(OC)c3)c3nc(C)ccc3c2=O)cc1 | -13% | x | x | x | x | x
COc1ccc(OC)c2c1sc(=NC(=O)c1ccco1)n2C | -2% | u | 28% | -2% | 17% | 4%
Cc1csc(=NC(=O)c2ccccc2)n1Cc1ccco1 | u | 1% | -26% | 6% | 13% | 17%
